Paper PMC5540273 (PLoS ONE, 2017)

Columns and labels:
Conditions in all cases: concentration: 1 μM, replicates: in singlicate; n = 1
AAK1 = test system: AAK1
ABL1-nonphosphorylated = test system: ABL1-nonphosphorylated
ABL1-phosphorylated = test system: ABL1-phosphorylated
ABL2 = test system: ABL2
ACVR1B = test system: ACVR1B
ACVR1 = test system: ACVR1
ACVR2A = test system: ACVR2A
ACVR2B = test system: ACVR2B
ACVRL1 = test system: ACVRL1
ADCK3 = test system: T1, ADCK3
T1 construct: gene CABC1

ADCK4 = test system: ADCK4
AKT1 = test system: AKT1
AKT2 = test system: AKT2
AKT3 = test system: AKT3
ALK = test system: ALK
AMPK-alpha1 = test system: T2, AMPK-alpha1
T2 construct: gene PRKAA1
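Also: KINOMEscan kinase panel screen.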

## c1ccc(-c2cc(-c3c[nH]nc3-c3ccccn3)ccn2)cc1 [GW576604]
AAK1
  %Inh: 23%
ABL1-nonphosphorylated
  %Inh: 0%
ABL1-phosphorylated
  %Inh: 0%
ABL2
  %Inh: 0%
ACVR1B
  %Inh: 37%
ACVR1
  %Inh: 0%
ACVR2A
  %Inh: 0%
ACVR2B
  %Inh: 42%
ACVRL1
  %Inh: 0%
ADCK3
  %Inh: 1%
ADCK4
  %Inh: 12%
AKT1
  %Inh: 0%
AKT2
  %Inh: 0%
AKT3
  %Inh: 0%
ALK
  %Inh: 14%
AMPK-alpha1
  %Inh: 0%

## Cc1cccc(-c2nc(Nc3ccc4ncsc4c3)c3ccccc3n2)n1 [GW867588]
AAK1
  %Inh: 7%
ABL1-nonphosphorylated
  %Inh: 0%
ABL1-phosphorylated
  %Inh: 0%
ABL2
  %Inh: 20%
ACVR1B
  %Inh: 35%
ACVR1
  %Inh: 15%
ACVR2A
  %Inh: 0%
ACVR2B
  %Inh: 2%
ACVRL1
  %Inh: 0%
ADCK3
  %Inh: 0%
ADCK4
  %Inh: 0%
AKT1
  %Inh: 12%
AKT2
  %Inh: 0%
AKT3
  %Inh: 0%
ALK
  %Inh: 0%
AMPK-alpha1
  %Inh: 19%

## CN1c2ccc(NCc3ccc(F)cc3)cc2-c2c(cnn2C)S1(=O)=O
AAK1
  %Inh: 0%
ABL1-nonphosphorylated
  %Inh: 21%
ABL1-phosphorylated
  %Inh: 9%
ABL2
  %Inh: 0%
ACVR1B
  %Inh: 0%
ACVR1
  %Inh: 0%
ACVR2A
  %Inh: 0%
ACVR2B
  %Inh: 0%
ACVRL1
  %Inh: 7%
ADCK3
  %Inh: 10%
ADCK4
  %Inh: 0%
AKT1
  %Inh: 4%
AKT2
  %Inh: 7%
AKT3
  %Inh: 0%
ALK
  %Inh: 13%
AMPK-alpha1
  %Inh: 0%

## COc1ccc(S(=O)(=O)NC2CCN(c3cc(C)nc(Nc4cccc(C#N)c4)n3)CC2)cc1.O=C(O)C(F)(F)F [GSK1653539]
AAK1
  %Inh: 0%
ABL1-nonphosphorylated
  %Inh: 0%
ABL1-phosphorylated
  %Inh: 0%
ABL2
  %Inh: 1%
ACVR1B
  %Inh: 0%
ACVR1
  %Inh: 0%
ACVR2A
  %Inh: 0%
ACVR2B
  %Inh: 0%
ACVRL1
  %Inh: 0%
ADCK3
  %Inh: 20%
ADCK4
  %Inh: 35%
AKT1
  %Inh: 0%
AKT2
  %Inh: 0%
AKT3
  %Inh: 0%
ALK
  %Inh: 5%
AMPK-alpha1
  %Inh: 0%

## O=c1cc(N2CCOCC2)nc2n(Cc3cccc(C(F)(F)F)c3)ccn12 [GSK2297543]
AAK1
  %Inh: 0%
ABL1-nonphosphorylated
  %Inh: 0%
ABL1-phosphorylated
  %Inh: 0%
ABL2
  %Inh: 3%
ACVR1B
  %Inh: 0%
ACVR1
  %Inh: 5%
ACVR2A
  %Inh: 0%
ACVR2B
  %Inh: 0%
ACVRL1
  %Inh: 0%
ADCK3
  %Inh: 21%
ADCK4
  %Inh: 16%
AKT1
  %Inh: 0%
AKT2
  %Inh: 0%
AKT3
  %Inh: 15%
ALK
  %Inh: 0%
AMPK-alpha1
  %Inh: 4%

## CCCCCc1nc2c(N)ncnc2n1CCCCC [SKF-97255]
AAK1
  %Inh: 6%
ABL1-nonphosphorylated
  %Inh: 31%
ABL1-phosphorylated
  %Inh: 30%
ABL2
  %Inh: 0%
ACVR1B
  %Inh: 26%
ACVR1
  %Inh: 0%
ACVR2A
  %Inh: 0%
ACVR2B
  %Inh: 0%
ACVRL1
  %Inh: 13%
ADCK3
  %Inh: 1%
ADCK4
  %Inh: 0%
AKT1
  %Inh: 0%
AKT2
  %Inh: 0%
AKT3
  %Inh: 0%
ALK
  %Inh: 0%
AMPK-alpha1
  %Inh: 3%

## CC(=O)Nc1ccc(COc2ccc(Nc3ccnc4cc(-c5ccccn5)ccc34)cc2)cc1.Cl [GW440148]
AAK1
  %Inh: 13%
ABL1-nonphosphorylated
  %Inh: 35%
ABL1-phosphorylated
  %Inh: 19%
ABL2
  %Inh: 11%
ACVR1B
  %Inh: 0%
ACVR1
  %Inh: 0%
ACVR2A
  %Inh: 0%
ACVR2B
  %Inh: 59%
ACVRL1
  %Inh: 3%
ADCK3
  %Inh: 18%
ADCK4
  %Inh: 26%
AKT1
  %Inh: 0%
AKT2
  %Inh: 15%
AKT3
  %Inh: 0%
ALK
  %Inh: 6%
AMPK-alpha1
  %Inh: 0%

## COc1cc2c(cc1OC[C@@H](O)CO)ncc1c3ccc(C#N)cc3[nH]c21
AAK1
  %Inh: 78%
ABL1-nonphosphorylated
  %Inh: 49%
ABL1-phosphorylated
  %Inh: 21%
ABL2
  %Inh: 0%
ACVR1B
  %Inh: 0%
ACVR1
  %Inh: 0%
ACVR2A
  %Inh: 0%
ACVR2B
  %Inh: 1%
ACVRL1
  %Inh: 0%
ADCK3
  %Inh: 0%
ADCK4
  %Inh: 0%
AKT1
  %Inh: 0%
AKT2
  %Inh: 0%
AKT3
  %Inh: 0%
ALK
  %Inh: 15%
AMPK-alpha1
  %Inh: 0%

## COc1cc2c(cc1OCCN1CCN(C)CC1)ncc1c3ccc(C#N)cc3[nH]c21
AAK1
  %Inh: 96.2%
ABL1-nonphosphorylated
  %Inh: 82%
ABL1-phosphorylated
  %Inh: 69%
ABL2
  %Inh: 6%
ACVR1B
  %Inh: 0%
ACVR1
  %Inh: 0%
ACVR2A
  %Inh: 10%
ACVR2B
  %Inh: 0%
ACVRL1
  %Inh: 0%
ADCK3
  %Inh: 0%
ADCK4
  %Inh: 3%
AKT1
  %Inh: 0%
AKT2
  %Inh: 18%
AKT3
  %Inh: 0%
ALK
  %Inh: 0%
AMPK-alpha1
  %Inh: 10%

## Cc1nnc(-c2ccc3ncc(-c4ccc(S(C)=O)cc4)n3c2)o1 (stereo not shown)
AAK1
  %Inh: 41%
ABL1-nonphosphorylated
  %Inh: 44%
ABL1-phosphorylated
  %Inh: 6%
ABL2
  %Inh: 7%
ACVR1B
  %Inh: 0%
ACVR1
  %Inh: 0%
ACVR2A
  %Inh: 0%
ACVR2B
  %Inh: 0%
ACVRL1
  %Inh: 0%
ADCK3
  %Inh: 0%
ADCK4
  %Inh: 18%
AKT1
  %Inh: 3%
AKT2
  %Inh: 15%
AKT3
  %Inh: 2%
ALK
  %Inh: 40%
AMPK-alpha1
  %Inh: 1%

## CSc1ccc(-c2cc3ncnc(SCC(=O)O)c3s2)cc1
AAK1
  %Inh: 0%
ABL1-nonphosphorylated
  %Inh: 0%
ABL1-phosphorylated
  %Inh: 0%
ABL2
  %Inh: 0%
ACVR1B
  %Inh: 0%
ACVR1
  %Inh: 0%
ACVR2A
  %Inh: 0%
ACVR2B
  %Inh: 0%
ACVRL1
  %Inh: 0%
ADCK3
  %Inh: 0%
ADCK4
  %Inh: 0%
AKT1
  %Inh: 0%
AKT2
  %Inh: 0%
AKT3
  %Inh: 0%
ALK
  %Inh: 0%
AMPK-alpha1
  %Inh: 14%

## Cn1ccc2ncnc(Oc3ccc(NC(=O)Nc4ccncc4)c(Cl)c3)c21
AAK1
  %Inh: 0%
ABL1-nonphosphorylated
  %Inh: 31%
ABL1-phosphorylated
  %Inh: 3%
ABL2
  %Inh: 0%
ACVR1B
  %Inh: 23%
ACVR1
  %Inh: 0%
ACVR2A
  %Inh: 0%
ACVR2B
  %Inh: 0%
ACVRL1
  %Inh: 4%
ADCK3
  %Inh: 0%
ADCK4
  %Inh: 0%
AKT1
  %Inh: 9%
AKT2
  %Inh: 14%
AKT3
  %Inh: 0%
ALK
  %Inh: 0%
AMPK-alpha1
  %Inh: 0%

## Fc1ccc(-c2ncn(CCCN3CCOCC3)c2-c2ccccn2)cc1 [SB-211742]
AAK1
  %Inh: 0%
ABL1-nonphosphorylated
  %Inh: 39%
ABL1-phosphorylated
  %Inh: 12%
ABL2
  %Inh: 7%
ACVR1B
  %Inh: 1%
ACVR1
  %Inh: 0%
ACVR2A
  %Inh: 0%
ACVR2B
  %Inh: 19%
ACVRL1
  %Inh: 0%
ADCK3
  %Inh: 3%
ADCK4
  %Inh: 6%
AKT1
  %Inh: 15%
AKT2
  %Inh: 4%
AKT3
  %Inh: 0%
ALK
  %Inh: 19%
AMPK-alpha1
  %Inh: 10%
